# Laboratory results from the supplement of paper PMC11634586.
# Counter-ions that a name gives are not always drawn.
# Tested on: NCI-H1688
# Test: inhibition of cell viability relative to untreated control (fraction); higher = stronger growth inhibition, active = 0.5 or more
# Details: 30 µM; 24 h
# Summary of the method: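 NCI-H1688 small cell lung cancer cells were seeded at 3 × 10^3 cells/well in 96-well plates and treated 24 h later with a natural compound library (TargetMol) at 30 µM for 24 h, at 37°C with 5% CO2. Viability was read in triplicate with Cell Counting Kit-8 as absorbance at 450 nm. Inhibition of cell viability is expressed as a fraction, derived from viability normalised to the untreated control.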
row,SMILES,inhibition of cell viability
1,O=C1O[C@H]([C@@H](O)CO)C(O)=C1OP(=O)(O)O [Sodium L-ascorbyl-2-phosphate],0.0357 (inactive)
2,OC[C@H]1O[C@H](O[C@H]2[C@H](O)[C@@H](O)[C@H](O)O[C@@H]2CO)[C@H](O)[C@@H](O)[C@@H]1O [Maltose],0.0503 (inactive)
3,O=C1c2ccccc2C(=O)c2c1ccc(O)c2O [Alizarin],0.344 (inactive)
4,O=C1c2c(O)cccc2C([C@@H]2O[C@H](CO)[C@@H](O)[C@H](O)[C@H]2O)c2cc(CO)cc(O)c21 (stereo not given in full) [Aloin],-0.014 (inactive)
5,CCc1c2c(nc3ccc(OC(=O)N4CCC(N5CCCCC5)CC4)cc13)-c1cc3c(c(=O)n1C2)COC(=O)[C@]3(O)CC [Irinotecan hydrochloride trihydrate],0.311 (inactive)
6,O=C(O)CCc1ccc(O)cc1 [Phloretic acid],0.081 (inactive)
7,CC12CCC(CC1)C(C)(C)O2 [Eucalyptol],-0.192 (inactive)
8,NC[C@H]1O[C@H](O[C@H]2[C@H](O)[C@@H](O[C@H]3O[C@H](CO)[C@@H](O)[C@H](N)[C@H]3O)[C@H](N)C[C@@H]2N)[C@H](N)C[C@@H]1O [Tobramycin],-0.0866 (inactive)
9,O=c1c(-c2ccc(O)cc2)coc2cc(O[C@@H]3O[C@H](CO)[C@@H](O)[C@H](O)[C@H]3O)ccc12 [Daidzin],-0.0211 (inactive)
10,COc1cc2ccc(=O)oc2c(O)c1O [Fraxetin],-0.0287 (inactive)
11,CC[C@H](CC[C@@H](C)[C@H]1CC[C@H]2[C@@H]3CC=C4C[C@@H](O)CC[C@]4(C)[C@H]3CC[C@]12C)C(C)C [Beta-Sitosterol],0.185 (inactive)
12,NCCc1ccc(O)c(O)c1 [Dopamine hydrochloride],0.0465 (inactive)
13,C[C@@H]1O[C@@H](Oc2c(-c3cc(O)c(O)c(O)c3)oc3cc(O)cc(O)c3c2=O)[C@H](O)[C@H](O)[C@H]1O [Myricetrin],-0.141 (inactive)
14,C/C=C(/C)C(=O)OC(C)(C)[C@@H]1Cc2c(ccc3ccc(=O)oc23)O1 [Columbianadin],0.338 (inactive)
15,CC(C)=CCC[C@](C)(O[C@@H]1O[C@H](CO)[C@@H](O)[C@H](O)[C@H]1O)[C@H]1CC[C@]2(C)[C@@H]1[C@H](O)C[C@@H]1[C@@]3(C)CC[C@H](O[C@@H]4O[C@H](CO)[C@@H](O)[C@H](O)[C@H]4O[C@@H]4O[C@H](CO)[C@@H](O)[C@H](O)[C@H]4O)C(C)(C)[C@@H]3CC[C@]12C [Ginsenoside Rd],0.03 (inactive)
16,CC(C)=CCCC(C)CCO (stereo not given) [Citronellol],0.283 (inactive)
17,CCNC(=O)CC[C@H](N)C(=O)O [L-Theanine],-0.151 (inactive)
18,OCC1OC(OC2C(CO)OC(O)C(O)C2O)C(O)C(O)C1O [D-Cellobiose],-0.12 (inactive)
19,CC1(C)CCC[C@](C)([C@H]2CC[C@]3(C)[C@@H]2[C@H](O)C[C@@H]2[C@@]4(C)CC[C@H](O)C(C)(C)[C@@H]4CC[C@]23C)O1 [Panaxadiol],-0.0255 (inactive)
20,Cc1cc(O)c2c(c1)C(=O)c1cc(O)cc(O)c1C2=O [Emodin],0.493 (inactive)
21,Cc1ncc(CO)c(CO)c1O [Pyridoxine],0.0231 (inactive)
22,C=C(NC(=O)C(=C)NC(=O)c1csc(C2=N[C@@H]3c4csc(n4)[C@H]4NC(=O)c5csc(n5)[C@H]([C@](C)(O)[C@@H](C)O)NC(=O)[C@H]5CSC(=N5)/C(=C/C)NC(=O)[C@H]([C@@H](C)O)NC(=O)c5csc(n5)[C@]3(CC2)NC(=O)[C@H](C)NC(=O)C(=C)NC(=O)[C@H](C)NC(=O)[C@H]([C@@H](C)CC)N[C@@H]2C=Cc3c([C@H](C)O)cc(nc3[C@H]2O)C(=O)O[C@@H]4C)n1)C(N)=O [Thiostrepton],0.943 (active)
23,N[C@@H](Cc1cc(I)c(Oc2cc(I)c(O)c(I)c2)c(I)c1)C(=O)O [L-Thyroxine],0.22 (inactive)
24,C=C[C@@]1(C)CC(=O)[C@]2(O)[C@@]3(C)[C@@H](O)CCC(C)(C)[C@@H]3[C@H](O)[C@H](OC(C)=O)[C@@]2(C)O1 [Forskolin],0.166 (inactive)
25,C[N+](C)(C)CC(=O)O [Betaine],0.299 (inactive)
